Data as given in PubChem BioAssay (NCI).
This is part of a sample that, as a whole, favours compounds with a hit. Of some 79,000 tested, about 15% had one in any assay. Rule as the data show it: active = growth inhibition above about 70%; inactive = the rest.

Key:
[1] = NCI Yeast Anticancer Drug Screen. Data for the rad50 strain (AID 155);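 also: 0% = growth of vehicle-only cultures of the same strain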; conditions: S. cerevisiae rad50 strain growth inhibition; at 50.0 µM; stronger effect = higher value
In short: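 Inhibition values express reduced yeast growth in compound-treated cultures relative to vehicle-treated controls.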

[2] = NCI Yeast Anticancer Drug Screen. Data for the mec2-1 strain (AID 157); conditions: S. cerevisiae mec2-1 strain, at 50.0 µM, stronger effect = higher value
In short: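 Cells of the genetically defined mec2-1 yeast strain are incubated with test compound. Inhibition of growth is calculated against vehicle-treated controls.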

[3] = NCI Yeast Anticancer Drug Screen. Data for the sgs1 mgt1 strain (AID 161);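 also: 0% = growth of cultures given vehicle only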; conditions: S. cerevisiae sgs1 mgt1 strain, at 50.0 µM, stronger effect = higher value
In short: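 Inhibition of yeast growth, normalised to vehicle-treated controls, is reported for a strain bearing genetic alterations in DNA damage repair.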

[4] = NCI Yeast Anticancer Drug Screen. Data for the cln2 rad14 strain (AID 165);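 also: 0% = growth equal to vehicle treated cultures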; conditions: S. cerevisiae cln2 rad14 strain, at 50.0 µM, stronger effect = higher value
In short: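 The screen exposed genetically defined yeast (cln2 rad14) to test compounds and scored growth inhibition relative to vehicle-treated controls.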

[5] = NCI Yeast Anticancer Drug Screen. Data for the bub3 strain (AID 167); conditions: S. cerevisiae bub3 mutant strain, at 50.0 µM, stronger effect = higher value
In short: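 Steps: expose the mutant yeast strain to compound; grow alongside vehicle-treated cultures; measure growth; express inhibition against the vehicle cultures.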

[6] = NCI Yeast Anticancer Drug Screen. Data for the mlh1 rad18 strain (AID 175); conditions: S. cerevisiae mlh1 rad18 strain growth inhibition; at 50.0 µM; stronger effect = higher value
In short: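 Compound-treated yeast growth, normalised to vehicle controls. Strain bears defined DNA repair mutations.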

Measured: growth inhibition

CC(C)(C)OC(=O)C1C(=O)CC(c2ccccc2)C1c1ccccc1 (stereo unspecified)
inactive: [1] -3.05% | [2] -3% | [3] 1.25% | [4] -7.8% | [5] -5.7% | [6] -1.9%

COc1ccc(/C=N/NC(N)=S)cc1
inactive: [1] 24.1% | [2] 14.6% | [3] 28.6% | [4] -13% | [5] 12.8% | [6] 46.6%

O=c1[nH]nnc2cc(Cl)ccc12
inactive: [1] 0% | [2] 6.15% | [3] -4.65% | [4] -12.2% | [5] 2% | [6] -1.3%

CCCCCCCCCCCCCCCCCCNC(=O)NCc1ccncc1
inactive: [1] -13.3% | [2] 1.8% | [3] -11.3% | [4] -4.3% | [5] -0.35% | [6] 9.3%

CC(C)(C)OC(=O)CC1(O)CCCCC1
inactive: [1] 4.15% | [2] -5.9% | [3] -6.05% | [4] 4.75% | [5] 4% | [6] 8.05%

COC(=O)/C(=N/NC(C)(C)C)C(C(=O)OC)C(=O)C(=O)Nc1nc2ccc([N+](=O)[O-])cc2s1 (stereo unspecified)
inactive: [1] 33.1% | [2] 8.15% | [3] -22.9% | [4] -10.4% | [5] 0.1% | [6] 27.4%

O=C(C[n+]1cc(Br)cc(Br)c1)c1ccc2ccccc2c1
inactive: [1] 27.2% | [2] 3.45% | [3] 7.7% | [4] 11.8% | [5] 20.2% | [6] 43.6%

O=C(CC(=O)Nc1ccccc1)NNC(c1cc(N=Nc2ccc(Br)cc2)ccc1O)P(O)O (stereo unspecified)
inactive: [1] -4.65% | [2] 6.25% | [3] -10.4% | [4] -3.2% | [5] -14% | [6] -38%

CN1CCOC1(C)CO (stereo unspecified)
inactive: [1] 3.85% | [2] -16.7% | [3] -10.3% | [4] -20.6% | [5] -8.5% | [6] -55%

COc1cc(/C=C/C(=O)c2ccccc2O)cc(OC)c1OC
inactive: [1] -1% | [2] -17.1% | [3] 16.4% | [4] -6.35% | [5] -9.15% | [6] 13.8%

CCSC1C(N=[N+]=[N-])C(CO)OC1n1cnc2c(N)ncnc21 (stereo unspecified)
inactive: [1] 1.3% | [2] -3.2% | [3] 9.3% | [4] 10.9% | [5] -2% | [6] 4.7%

CCOP(=O)(OCC)C(NC(=O)C(C(F)(F)F)C(F)(F)F)c1ccccc1 (stereo unspecified)
inactive: [1] 7.85% | [2] 16.2% | [3] 0.05% | [4] 24.4% | [5] 34.1% | [6] -14.1%

CC1CN(C(=S)Nc2cccc3ccccc23)CC(C)O1 (stereo unspecified)
inactive: [1] 19.4% | [2] 36.5% | [3] 44.9% | [4] 22% | [5] 44.8% | [6] 7.8%

O=[N+]([O-])c1ccc(SC2OC(CO)C(O)C(O)C2O)c([N+](=O)[O-])c1 (stereo unspecified)
inactive: [1] 2.05% | [2] 29.4% | [3] 3.95% | [4] -14.2% | [5] -5.35% | [6] 20.8%

[N-]=[N+]=NC1CC(n2ccc(N)nc2=O)OC1CO (stereo unspecified)
inactive: [1] -3.9% | [2] 13.6% | [3] 0.8% | [4] -6.65% | [5] -8.95% | [6] 8.8%

Cc1ccc(NC(=O)CSc2nnc(-c3ccc(N=Cc4ccc(Cl)cc4)cc3)o2)cc1
inactive: [1] 2.3% | [2] -36.9% | [3] 12.5% | [4] -59.8% | [5] -15.8% | [6] 18.6%

CCOC(=C[P+](c1ccccc1)(c1ccccc1)c1ccccc1)OCC
inactive: [1] -6.5% | [2] 20.8% | [3] 2.35% | [4] -9.5% | [5] -3.6% | [6] -36%

COc1cc(C(O)C(CO)Oc2c(OC)cc(C3OCC4C(c5cc(OC)c(O)c(OC)c5)OCC34)cc2OC)ccc1O (stereo unspecified)
inactive: [1] 20.1% | [2] 1.4% | [3] -2.05% | [4] 10% | [5] -6.7% | [6] 15.2%

OC(CCl)(CCl)CCl
inactive: [1] 9.5% | [2] -11.9% | [3] -9.7% | [4] -16.5% | [5] -2.05% | [6] 18.8%

CN(Cc1ccccc1)N=NCc1ccccc1
inactive: [1] 15.8% | [2] -15.8% | [3] -20.4% | [4] 3.35% | [5] 3.65% | [6] -9.7%

COc1cc2c(c(OC)c1OC)-c1ccc(SC)c(=O)cc1C(N=C(NC1OCC(OC(C)=O)C(OC(C)=O)C1OC(C)=O)SN(NC(=O)OCc1ccccc1)C(=O)OCc1ccccc1)CC2 (stereo unspecified)
inactive: [1] 5.6% | [2] 10.4% | [3] 24.4% | [4] -11.7% | [5] -1.55% | [6] 32.3%
